# The campaign covered roughly 1,100 compounds. About 860 (78%) were called active. Inconclusive results (about 19%) are left out. The call rests on the fitted dose curve; in most records, active means well fitted activation curve with a large enough effect; inconclusive means small, poorly fitted or top-dose-only effect; inactive means flat fitted curve, though single readings scatter. So high a share suggests a set chosen from earlier hits. The list shows a part of the results.
# Assay: qHTS of Nrf2 Activators: Hit Validation in Primary Assay; further: nearly all actives have a fitted effect of over 70% in size
# Details: Nrf2/ARE reporter cell assay, activation
# Source text: Many diseases have some form of oxidative stress injury and ties to inflammation, causing a host of problems for the patient. The antioxidant response element (ARE) plays an important role in alleviating the harmful effects of oxidative stress. The antioxidant response element (ARE) is a transcriptional regulatory element involved in the activation of genes coding for a number of antioxidant proteins and detoxifying enzymes. These enzymes work in concert to protect tissues from oxidative insults and chemical toxicities in human hepatocytes and immune cells. The protective effects of ARE activation are primarily triggered through Nrf2 (NF-E2-related factor) binding to and activating AREs. It is known that Nrf2 controls the production of over 250 antioxidant and detoxification proteins (Hu et al., 2006), thereby protecting tissues by increasing cellular antioxidant content and suppressing inflammatory signaling pathways. The transcription factor Nrf2 is a central link between oxidative chemicals, such as phenolic antioxidants and electrophilic compounds, and the activation of ARE. Nrf2 levels are constitutively low as a consequence of its interaction with Keap1, which targets its degradation (Zipper and Mulcahy, 2002). Electrophiles react with key cysteine residues in Keap1, releasing Nrf2 and allowing its translocation to the nucleus. Once within the nucleus, Nrf2 complexes with coactivators such as p300, and binds to the AREs to induce gene transcription of cytoprotective enzymes, resulting in the prevention of toxicity. Activation of Nrf2 protects tissues by increasing cellular antioxidant content and suppressing inflammatory signaling pathways. Identifying novel and potent Nrf2 activators by using the AREc32 cell line to detect ARE activation by small molecules will lead to the identification and development of probes to study protective pathways in multiple tissues. These specific probes are essential to study the ARE pathway, and eventually to determine whether this pathway does activate genes that could protect against a host of diseases, including cardiovascular diseases, obesity, diabetes, Alzheimer's, and Parkinson's disease.
# This project's aim is to identify novel and potent Nrf2 activators by using the AREc32 cell line to detect ARE activation by small molecules, which will lead to the identification and development of probes to study the ARE pathway.
# NIH Chemical Genomics Center [NCGC]
# NIH Molecular Libraries Probe Centers Network [MLPCN]
# Assay Submitter (PI): Curtis Klaassen, University of Kansas Medical Center
# Quantification of ARE activation after compound treatment was measured by the Steady-Glo Luciferase (R) assay system (Promega) in AREc32_fluc stable cells. The Steady-Glo reagent acts by cell lysis and generation of a luminescent signal proportional to ARE activation, through the luciferase reporter in the AREc32 stable cell line. AREc32_fluc cells were harvested from T225 flask and resuspended in phenol red free OPTI-MEM medium with 5% FBS. Then 5 microL of 200,000 cells/mL resuspended cells were dispensed into each well of white, solid bottom, 1536-well tissue culture-treated plates using a Multidrop Combi dispenser. After overnight culture at 37 degrees C with 5% CO2, a total of 23 nL of compounds at 5 selected concentrations from the MLSMR/Sytravon or positive control (40 uM stock of CDDO-IM and 2 mM of tBHQ) in DMSO was transferred to each well of the assay plate using a pintool (Kalypsys, San Diego, CA), and the plates were further incubated at 37 degrees C with 5% CO2 for 24 hours. After that, 2 microL of Steady Glo luminescent substrate mix (Promega) was added to each well. The plate was incubated at room temperature for 30 minutes. The plates were measured on a ViewLux plate reader (PerkinElmer) with clear filter.
# Potency means the concentration at half of the fitted maximal effect.
row,Compound,Potency
1,Cc1cccc(C(=O)Nc2nnc(SCC(=O)NCc3ccco3)s2)c1,8.2 µM (active)
2,Clc1ccccc1Nc1ncnc(-n2cccc2)n1,2.59 µM (active)
3,CCn1c(=O)oc2cc(NC(=O)CCl)ccc21,4.61 µM (active)
4,Fc1cccc(F)c1-c1nc(-c2ccc(Cl)cc2)no1,3.66 µM (active)
5,Clc1cccc(/C=N\Nc2nccs2)c1,2.91 µM (active)
6,O=c1[nH]c(=S)[nH]c(O)c1N=Nc1ccc(S(=O)(=O)N2CCc3ccccc32)cc1,16.4 µM (active)
7,O=C(O)c1ccc([N+](=O)[O-])c([N+](=O)[O-])c1,5.17 µM (active)
8,Cc1cc(SCC(=O)N/N=C/c2ccco2)nc2ccccc12,11.6 µM (active)
9,CCCCn1c(O)c(C(=O)/C=C/c2ccc3c(c2)OCO3)c(=O)[nH]c1=O,9.2 µM (active)
10,O=C(Nc1ccc(Cl)c(Cl)c1)c1ccco1,4.61 µM (active)
11,Cn1c(O)c(N=Nc2ccc(S(=O)(=O)N3CCOCC3)cc2)c(=O)n(C)c1=O,18.4 µM (active)
12,O=C(/C=C/c1ccccc1)c1c(O)n(CCc2ccccc2)c(=O)[nH]c1=O,3.66 µM (active)
13,COc1ccc(Sc2cnn(-c3ccccc3)c(=O)c2Cl)cc1,4.61 µM (active)
14,O=C1c2ccccc2-c2cc3ccccc3cc21,4.61 µM (active)
15,Cn1c(=O)oc2cc(NC(=O)CCl)ccc21,4.61 µM (active)
